Our source for the growth values is PubChem BioAssay (NCI).

About 83,000 compounds went through this panel and 20% of them were active in at least one assay; those are over-represented in the sample as a whole.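 Treatment: one concentration, 48 hours, 96-well format. Scoring: percent growth, with anything below 10 considered active.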 Activity calls are given as the source filed them.

The test concerns CCRF-CEM leukemia. Kind of test: NCI-60 one-dose screen, 48 h (100 = growth as untreated, 0 = no growth, -100 = all killed). Particulars: 10 µM unless noted. As to the method: Growth inhibition of the CCRF-CEM human tumor cell line is measured as a screen for anti-cancer activity. Cells are grown in 96 well plates and exposed to the test compound for 48 hours. Compounds are tested at a single concentration, which is 10^-5 M for most compounds. The reported endpoint is percent growth (GI% or GIPRCNT), where numbers from 0 - 100% represent growth inhibition, and numbers from -100% - 0 represent cell death. For example, a value of 40 represents 60% growth inhibition. A value of 0 means no net growth occurred over the course of the experiment. A value of -40 indicates 40% of cells at the beginning of the experiment died by the end of the experiment. A value of -100 means all cells are dead at the end of the experiment.
NCI-60 Human Tumor Cell Lines Screen was performed using the standard one-dose NCI protocol, which is described in more detail at https://dtp.cancer.gov/discovery_development/nci-60/default.htm.
Compounds with GIPRCNT values below 10 were considered active. Activity score was based on GIPRCNT using the following formula: […]
Score is 0 for GIPRCNT values of 100 or above, 50 for GIPRCNT values of 0, and 100 for GIPRCNT values of -100.
`O=C(N/N=C(\CS(=O)(=O)c1ccccc1)c1cc2ccccc2oc1=O)c1ccccc1`: the growth is 106% (inactive).
As for `COc1ccc(S(=O)(=O)ON=C2C=C(C)C(=O)C(C)=C2)cc1`, the figure is 26.9% (inactive).
The figure for `Nc1nc(N)c(N=Nc2c(Br)cc(S(N)(=O)=O)cc2Br)c(N)n1` is 88.3% (inactive); for `O=C(Nc1ccc(F)cc1)c1ccc(C(=O)Nc2ccc(F)cc2)cc1` it is 102% (inactive).
With `O=C(N/N=C/c1ccc2c(c1)OCO2)c1cnn2c1NC(c1ccccc1)C2` (stereo not given), the growth is 67.7% (inactive).
As for `O=C1C2CC3C(CC2C(=O)[N]1[Sn]([c]1ccccc1)([c]1ccccc1)[c]1ccccc1)C1(Cl)C(Cl)=C(Cl)C3(Cl)C1(Cl)Cl` (stereo not given), the figure is -43.3% (active); as for `Nc1nc2c(s1)CCc1c-2c(Br)n(Cc2ccccc2)c1Br`, 2.66% (active); as for `COc1ccc(C2SC(C)C(=O)N2CCc2cccs2)cc1OC` (stereo not given), 75.9% (inactive).
With `Cc1nn(-c2ccccc2)c2nc3nc4c(c(N)c3c(-c3ccc(Cl)cc3)c12)CCC4`, the growth is 21.7% (inactive).
For `COc1ccc(/C=N/OCC(O)CN2CCC(O)CC2)cc1OC1CCCC1` (stereo not given), the growth is 113% (inactive).
As for `COc1ccc(/C=N/OCC(O)CNCc2ccccc2)cc1OC1CCCC1` (stereo not given), the figure is 113% (inactive).
As for `CC(=O)c1cc(C)c(OC(=O)c2ccccc2)c(C)c1`, the growth was 85.4% (inactive).
Consider `COc1cc(/C=C/C(=O)C(=Cc2ccc(F)c(F)c2)C(=O)/C=C/c2ccc(O)c(OC)c2)ccc1O`, for which the growth was 9.98% (active).
As for `C=C(C)CCCC(C)CC#N` (stereo not given), the figure is 96.1% (inactive).
The figure for `COc1ccc(OC2=CC(=O)c3ccc(C)nc3C2=O)cc1` is 18.5% (inactive); for `Brc1ccccc1Nc1ccc2nnc(-c3ccncc3)n2n1` it is 85% (inactive); for `CCOC(=O)c1c(Cl)c2c(n1Cc1ccc(OC)cc1)-c1oncc1CCC2` it is 62.2% (inactive).
The figure for `Clc1ccc(Nc2nc(Nc3ccccc3)nc(Nc3ccc(-c4cc(-c5ccc(Cl)cc5)on4)cc3)n2)cc1` is 70.5% (inactive); for `COc1ccc(-n2ncc3c2ccc2cc(S(=O)(=O)c4ccccc4)c(=O)n(C)c23)cc1` it is 96.6% (inactive).
Regarding `COC(=O)C1C2CC3c4[nH]c5cc(OC)ccc5c4CCN3CC2CC(OC2CCCCO2)C1OC` (stereo not given), the growth is 89.2% (inactive).
As for `C=C(C)COC(=O)c1ccccc1C(=O)OCC1(C)CO1` (stereo not given), the growth was 97.2% (inactive).
The figure for `O=c1[nH]c(=S)c2c(n1CCCO)CCC2` is 103% (inactive).
As for `O=C(Nc1ccc(Cl)c(Cl)c1)OCn1ncc2ccc([N+](=O)[O-])cc21`, the figure is 81.8% (inactive); as for `Cc1ccccc1-n1nnc(C(=O)Nc2ccc(-c3ccccc3)cn2)c1C`, 51.8% [50 µM] (inactive); as for `COc1cc(C(F)(F)F)ccc1-c1cc(-c2ccc(F)cc2)n[nH]1`, 89.8% (inactive).
With `Nc1nc(N)c(C=Nc2ccc(Br)cc2)c(Nc2ccc(Br)cc2)n1`, the growth was 81.1% (inactive).
As for `CN1CCc2c(c3ccccc3c3ccccc23)C1`, the figure is -38.4% (active); as for `O=C(CC(O)c1ccccc1)Nc1ccccn1` (stereo not given), 88.9% (inactive).
Consider `COc1cc2nc(N3CCC[C@H](NC4=CC(=O)c5ccccc5C4=O)C3)nc(N)c2cc1OC`, for which the growth is -23.5% (active).
The figure for `Cc1cc(=O)c2c(C)ccc(C)c2[nH]1` is 102% (inactive).
On to `CC(=O)N(CC(O)CO)c1c(I)c(C(=O)NCCO)c(I)c(C(=O)NCC(O)CO)c1I` (stereo not given), for which the growth was 93.4% (inactive).
As for `O=C1C(N2CCOCC2)=Cc2cccc3cccc1c23`, the figure is 102% (inactive); as for `NC(=O)c1cc(Cl)ccc1NC(=O)COc1ccccc1`, 23.2% (inactive); as for `CCCOC(=O)c1ccc2c(c1)[N+](=O)C(C(=O)c1ccccc1)=C(C(F)(F)F)[N+]2=O`, -64.4% (active).
As for `Nc1nc(-c2ccnc(Cl)c2)nn1-c1nc2ccccc2s1`, the figure is 101% (inactive).
For `C=CC[P+](c1ccccc1)(c1ccccc1)c1ccccc1`, the growth was 59.7% (inactive).
Consider `COC(=O)c1c2c(c(C)[n+]([O-])c1C)C(=O)C=C(NCc1cccc(OC)c1)C2=O`, for which the growth was -17.1% (active).
For `Cc1nc2cc(Nc3nc(Nc4ccc(F)cc4)nc(N4CCCC4)n3)ccc2n1Cc1ccccc1`, the growth was -30.4% (active).
Regarding `Cc1cc(Cl)c2c(Cl)ccc(Cl)c2n1`, the growth is 98.7% (inactive).
As for `Cn1c2ccccc2c2nn(Cc3ccccc3)c(=O)nc21`, the growth is 102% (inactive).
